For 16 molecules, growth results are on record in PubChem BioAssay (NCI).

Compounds without any hit were thinned out: in the full panel of roughly 83,000, 20% have a hit.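 Activity criterion: percent growth below 10, measured after cells in 96-well plates were exposed to a single compound concentration for 48 hours.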 Values without a mark were called inactive. Active and inactive are the calls of the source.

Test systems include SK-MEL-2 melanoma; EKVX NSCLC; SN12C renal; UO-31 renal; TK-10 renal; CAKI-1 renal; A498 renal; CCRF-CEM leukemia; MOLT-4 leukemia; ACHN renal.
What all share (assay): NCI-60 one-dose screen, 48 h (100 = growth as untreated, 0 = no growth, -100 = all killed)
Common to all, as to details: 10 µM unless noted

Regarding `O=[N+]([O-])c1ccc(S(=O)(=O)N2CCN(C3=NS(=O)(=O)c4ccccc4N3c3ccccc3)CC2)cc1`, the growth with SK-MEL-2 melanoma was 61.6%; in the assay with EKVX NSCLC, 102%; in the assay on SN12C renal it was 114%; with UO-31 renal, 76.8%; in the assay with TK-10 renal it was 118%; in the assay with CAKI-1 renal, 84.6%. Also, the growth in the assay with A498 renal was 105%; with CCRF-CEM leukemia, 125%; with MOLT-4 leukemia, 94.9%.

For the molecule `Cc1ccccc1/C=C1\CN(C(=O)OC(C)(C)C)C/C(=C\c2ccccc2C)C1=O`, the growth in the assay on SK-MEL-2 melanoma is 86.4%; in the assay with EKVX NSCLC, 55.6%; in the assay with SN12C renal it was -6.85% (active); with UO-31 renal, 31.9%; in the assay with TK-10 renal, 30.3%; in the assay on CAKI-1 renal, 28.8%. In addition, the growth with A498 renal was 84.8%; with CCRF-CEM leukemia it was 2.95% (active); in the assay with MOLT-4 leukemia, 10.8%.

Regarding `O=C(Nc1cccc([N+](=O)[O-])c1)c1cc2ccccc2cc1O`, the growth is 1.68% (active) in the assay with SK-MEL-2 melanoma; 3.68% (active) with EKVX NSCLC; 0.988% (active) in the assay with SN12C renal; 4.6% (active) in the assay with UO-31 renal; 17.4% with TK-10 renal; -22.9% (active) with CAKI-1 renal. Besides, the growth is 1.58% (active) in the assay with A498 renal, -12.7% (active) with CCRF-CEM leukemia and -44.6% (active) in the assay with MOLT-4 leukemia.

As to `O=C1NCCC12CCN(c1c(Cl)cncc1-c1ccc(O)cc1)CC2`, the growth is 105% with SK-MEL-2 melanoma; 86.4% in the assay on EKVX NSCLC; 99.6% in the assay on SN12C renal; 77.8% in the assay on UO-31 renal; 86.9% with TK-10 renal; 90.3% in the assay with CAKI-1 renal. Besides, the growth is 85% in the assay with A498 renal, 98.9% in the assay with CCRF-CEM leukemia and 102% in the assay with MOLT-4 leukemia.

In the case of `N=C(N)c1ccc(-c2ccc(-c3cc(Cl)cc(Cl)c3)o2)o1`, the growth with SK-MEL-2 melanoma is -43.5% (active); with EKVX NSCLC it was -88.2% (active); in the assay with SN12C renal it was -67.6% (active); in the assay with UO-31 renal, -68.1% (active); with TK-10 renal, -76.3% (active); in the assay with CAKI-1 renal it was -74.7% (active). Besides, the growth in the assay with A498 renal is 58.8%; in the assay on CCRF-CEM leukemia, -39.1% (active); in the assay on MOLT-4 leukemia, -60.4% (active).

Take `CCOC(=O)c1c(C)nc2c(c1N)CC(=O)N2Cc1cc(F)cc(Cl)c1`: the growth in the assay with SK-MEL-2 melanoma was 118%; in the assay with EKVX NSCLC it was 85.3%; with SN12C renal, 93.2%; with UO-31 renal, 84.6%; in the assay on TK-10 renal, 92.1%; in the assay with CAKI-1 renal it was 75.8%. Also, the growth was 76.7% in the assay on A498 renal, 95.2% in the assay on CCRF-CEM leukemia and 95.9% in the assay with MOLT-4 leukemia.

Regarding `O=C(Cc1ccccc1)Nc1nc(O)c(/C=C2\C(=O)C=Cc3ccccc32)s1`, the growth in the assay with SK-MEL-2 melanoma is 110%; with EKVX NSCLC, 95.6%; with SN12C renal, 101%; in the assay on UO-31 renal it was 78.2%; in the assay with TK-10 renal, 150%; with CAKI-1 renal, 85.3%. Also, the growth in the assay with A498 renal is 66.8%; in the assay with CCRF-CEM leukemia, 114%; in the assay with MOLT-4 leukemia, 101%.

`CC(C)CCC[C@@H](C)[C@H]1CC[C@H]2[C@@H]3CC=C4C[C@@H](C(C(=O)O)C(=O)O)CC[C@]4(C)[C@H]3CC[C@]12C`: the growth was -58.5% (active) in the assay with SK-MEL-2 melanoma; -32.4% (active) in the assay on EKVX NSCLC; -12.2% (active) in the assay with SN12C renal; -53.4% (active) with UO-31 renal; -52% (active) in the assay with TK-10 renal; -51% (active) in the assay on CAKI-1 renal. Besides, the growth is -84.4% (active) with A498 renal, -24.3% (active) with CCRF-CEM leukemia and -56.2% (active) in the assay on MOLT-4 leukemia.

On to `COc1cc(-c2cc(-c3cccs3)c(C#N)c(N3CCOCC3)n2)cc(OC)c1OC`, for which the growth in the assay with SK-MEL-2 melanoma was 95.6%; with EKVX NSCLC it was 88.1%; with SN12C renal it was 77.9%; in the assay on UO-31 renal, 58.9%; in the assay on TK-10 renal, 92.5%; in the assay on CAKI-1 renal, 66.5%. The growth was 66.4% with A498 renal, 38.8% in the assay with CCRF-CEM leukemia and 28.3% with MOLT-4 leukemia.

In the case of `O=C1CC(N2C(=O)/C(=C/C(Cl)=C\c3ccc([N+](=O)[O-])cc3)SC2=S)C(=O)N1c1ccc(Cl)cc1` (centres undefined), the growth in the assay on SK-MEL-2 melanoma was 68.3%; in the assay with EKVX NSCLC it was 32.3%; in the assay with SN12C renal, 4.02% (active); with UO-31 renal, -42.8% (active); with TK-10 renal it was 38%; with CAKI-1 renal, 23.5%. Moreover, the growth is 55% in the assay on A498 renal, 11.4% in the assay with CCRF-CEM leukemia and 11.7% with MOLT-4 leukemia.

As for `CC1(C)CC2=C3C=C[C@@H]4[C@@]5(C)CCC(=O)C(C)(C)[C@@H]5CC[C@@]4(C)[C@]3(C)CC[C@@]2(C(=O)O)CC1=O`, the growth with SK-MEL-2 melanoma was 68.3%; in the assay with EKVX NSCLC, 63.3%; with SN12C renal, 85.1%; with UO-31 renal, 44.4%; in the assay with TK-10 renal, 61.2%; in the assay on CAKI-1 renal, 52.3%. In addition, the growth with A498 renal is 42.1%; in the assay on CCRF-CEM leukemia, 58%; in the assay with MOLT-4 leukemia it was 54.6%.

As for `COc1ccccc1NC(=O)Cn1cc(CN2CCN(c3ccnc4cc(Cl)ccc34)CC2)nn1`, the growth in the assay on SK-MEL-2 melanoma was 112%; with EKVX NSCLC, 92.5%; with SN12C renal, 98%; in the assay on UO-31 renal it was 66.8%; in the assay with TK-10 renal, 102%; in the assay on CAKI-1 renal it was 80.2%. Also, the growth with A498 renal is 94.8%; in the assay with CCRF-CEM leukemia, -34.8% (active); in the assay on MOLT-4 leukemia it was 70.8%.

`COc1ccc(OC)c(C(=O)/C=C/c2cc3c(c(OC)c2OC)OCO3)c1`: the growth is 83.6% with SK-MEL-2 melanoma; 73% with EKVX NSCLC; 74.7% with SN12C renal; 63.6% with UO-31 renal; 122% with TK-10 renal; 52% in the assay with CAKI-1 renal. In addition, the growth in the assay with A498 renal was 69.9%; in the assay on CCRF-CEM leukemia, 40.1%; in the assay with MOLT-4 leukemia, 52.8%.

On to `c1cnc2[nH]cc(-c3csc(-c4cn(CCCN5CCOCC5)c5ccccc45)n3)c2c1`, for which the growth with SK-MEL-2 melanoma is 82.6%; in the assay with EKVX NSCLC, 47.9%; in the assay on SN12C renal, 64.5%; in the assay on UO-31 renal, 23%; in the assay with TK-10 renal, 69.6%; with CAKI-1 renal, 47.5%. The figures for the growth with A498 renal, in the assay on CCRF-CEM leukemia and in the assay with MOLT-4 leukemia were 53.9%, 17.4% and 16.6%, respectively.

On to `COc1cc(CNC(=O)/C=C/C=C/c2ccc3c(c2)OCO3)ccc1OCc1cn(-c2ccc(C)c(C)c2)nn1`, for which the growth in the assay on SK-MEL-2 melanoma was 93.5%; in the assay with EKVX NSCLC, 94.1%; in the assay with SN12C renal, 84.9%; with UO-31 renal, 99.8%; in the assay on TK-10 renal it was 120%; in the assay with CAKI-1 renal, 54.4%. The growth with A498 renal is 80.3%; with CCRF-CEM leukemia, 95.7%; in the assay on MOLT-4 leukemia, 96.2%.

Take `Clc1ccc(Nc2nnc(COc3ccccc3)c3ccccc23)cc1`: the growth in the assay with SK-MEL-2 melanoma is -26.5% (active); in the assay with SN12C renal it was 17%; in the assay with UO-31 renal it was -12.3% (active); in the assay on TK-10 renal, -17.5% (active); with ACHN renal, 3.37% (active); in the assay with CAKI-1 renal, 15.4%. In addition, the values for the growth in the assay with A498 renal, in the assay with CCRF-CEM leukemia and in the assay on MOLT-4 leukemia were -17.3% (active), 1.06% (active) and -32.6% (active), respectively.
